# According to PubChem BioAssay AID778 (Sanford-Burnham Center for Chemical Genomics, 2007):
# The campaign covered roughly 96,000 compounds. About 20,000 (21%) were called active.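 The calls were made as follows: active = CYP2C19 inhibition above a set limit at 5 µM in the primary screen (cut at about 50% in these data); inactive = the rest.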 Only a sample is shown.
# Target: Cytochrome P450 2C19 (Homo sapiens) (UniProt P33261)
# Test: blockers of cytochrome P450 2C19 activity – biochemical, luminescence, ADME assay, primary screen (AID 778);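 also: plate controls were negative control wells for no effect and 2.5 mM tranylcypromine positive control for full effect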
# Conditions: CYP2C19 Supersomes, luciferin-H EGE luminescence, 30 min; at 5 µM; active compounds read high
# Chain of Cytochrome P450 2C19 (Homo sapiens) (P33261 whole entry, looked up): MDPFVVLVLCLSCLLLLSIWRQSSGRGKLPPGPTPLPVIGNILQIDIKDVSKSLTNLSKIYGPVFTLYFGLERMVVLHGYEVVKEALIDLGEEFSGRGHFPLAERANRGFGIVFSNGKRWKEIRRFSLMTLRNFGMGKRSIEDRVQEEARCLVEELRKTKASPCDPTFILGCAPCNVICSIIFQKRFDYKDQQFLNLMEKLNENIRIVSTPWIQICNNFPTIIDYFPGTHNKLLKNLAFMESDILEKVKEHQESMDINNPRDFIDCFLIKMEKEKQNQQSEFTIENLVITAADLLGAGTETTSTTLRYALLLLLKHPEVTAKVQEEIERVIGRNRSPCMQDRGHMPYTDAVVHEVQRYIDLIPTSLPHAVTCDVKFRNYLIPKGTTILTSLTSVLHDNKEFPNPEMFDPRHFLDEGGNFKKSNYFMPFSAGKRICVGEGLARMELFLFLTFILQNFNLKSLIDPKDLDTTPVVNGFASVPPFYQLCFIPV
row,Structure (SMILES),inhibition
1,CN1CCN(C(=O)Cn2c(C(F)(F)F)nc3ccccc32)CC1,-11.1% (inactive)
2,COCC(C)N=CC1=C(O)CC(C)(C)CC1=O (stereo not drawn),0.7% (inactive)
3,O=C(COc1ccc2c3c(c(=O)oc2c1)CCC3)NC1CCCCC1,54.4% (active)
4,COC(=O)c1ccc(Sc2ccc(F)cc2)c(N)c1,94.3% (active)
5,CCSc1nc(=S)n(CC)c(C)c1C(C)=O,-23.9% (inactive)
6,O=C(Nn1cc(C(=O)N2CCN(c3ccccc3F)CC2)c2ccccc2c1=O)c1cnccn1,9.8% (inactive)
7,Cc1ccc2oc(=O)c3cnn(CC(=O)N4CCN(c5ccccn5)CC4)c3c2c1,10.9% (inactive)
8,CC(=O)NC1=NC(=O)CS1,6% (inactive)
9,Cc1cc(NC(=O)COC(=O)c2ccc(F)c(S(=O)(=O)N3CCOCC3)c2)no1,8.2% (inactive)
10,COC(CNC(=O)Cn1ncc2ccsc2c1=O)OC,2.1% (inactive)
11,O=C(Nc1ncc2c(n1)-c1ccccc1OC2)c1ccc(Cl)cc1,12.7% (inactive)
12,CN(C)c1ccc(-n2cccc2/C=C2/SC(=Nc3ccc(F)cc3)NC2=O)cc1,2.9% (inactive)
13,CCCNC(=O)Nc1ccccc1C(=O)Nc1ccc(OC)cc1,40.1% (inactive)
14,CCOC(=O)N1CCN(C(=O)c2cc3c(-c4ccc(Cl)cc4)nn(C)c3s2)CC1,9.1% (inactive)
15,Cc1cc(C(=O)NCCCc2ccccc2)no1,10.8% (inactive)
16,CCOC(=O)N1CCN(C(=O)CNC(=O)Cc2ccc(Cl)cc2)CC1,5.9% (inactive)
17,O=S(=O)(NCC1OCCc2ccccc21)c1ccccc1 (stereo not drawn),53.6% (active)
18,N#CC1=C(SCc2ccccc2)NC(=O)C(C#N)C12CCCC2 (stereo not drawn),63.9% (active)
19,Cc1nn(-c2ccccc2)c2[nH]c(C(F)(F)F)cc(=O)c12,-2.2% (inactive)
20,Cc1nnc(SCCCn2c(N3CCCCC3)nc3c2c(=O)[nH]c(=O)n3C)s1,22.6% (inactive)
21,CCCOC(=O)CC1C(=O)NCCN1Cc1ccc(F)cc1 (stereo not drawn),19.1% (inactive)
22,CC12CN(Cc3ccccc3)CC(C)(CN(Cc3ccccc3)C1)C2=NO,15.1% (inactive)
23,O=C(c1cnn2ccccc12)N1CCc2ccccc21,25.2% (inactive)
24,CCOC(=O)CNC(=O)CN1C(=O)CCSc2ccccc21,44.3% (inactive)
25,Cc1ccc(N2C(=O)C(Cc3ccccc3)NC2=S)cc1 (stereo not drawn),39.4% (inactive)
26,CN(c1cccc(NC(=O)Nc2ccc(Cl)cc2)c1)S(C)(=O)=O,28.5% (inactive)
27,COc1ccc(C)cc1NC(=O)CCC(=O)Nc1nnc(C(F)(F)F)s1,-1.8% (inactive)
28,CCNC(=S)Nc1cccc(Cl)c1C,48% (inactive)
